Test results taken from PubChem BioAssay (Tox21).
“And” between values parts separate entries of the source, which are not always exact repeats. Equal entries are not always repeated. Inconclusive results are not listed. Entries that show only a call come without a potency. The source holds several records for some structures; these can differ, active in one and inactive in another. The source made the active and inactive calls. Unless noted, the call rests on the fitted dose curve; in most records, active means well fitted curve in the direction sought with a large enough effect in the repeat runs; inconclusive means weak or mixed curves; inactive means no such curve, though single readings can be large; an effect the other way counts as inactive or inconclusive.

Key:
[1] = qHTS assay to identify small molecule agonists of the estrogen receptor alpha (ER-alpha) signaling pathway in the presence of an antagonist - cell viability counter screen (AID 1259386); further: nearly all actives have a fitted effect of over 30% in size; further: potency means the concentration at half of the fitted maximal effect
In short: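 Compounds tested at 15 concentrations for 22 h at 37C alongside 10.0nM (final) ICI-182,780 antagonist, in VM7Luc4E2 cells grown in phenol red-free, charcoal-stripped medium. Viability read by CellTiter-Fluor fluorescence after 1 h reagent incubation.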

[2] = target: Progesterone receptor (Homo sapiens) (UniProt P06401); assay: qHTS assay to identify small molecule agonists of the progesterone receptor (PR) signaling pathway (AID 1346784; calls by dose curve; further: nearly all actives have a fitted effect of over 30% in size; further: potency means the concentration at half of the fitted maximal effect)
In short: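 Fluorescence from LiveBLAzer B/G FRET substrate cleavage (2 hr, RT) reported PR activation in PR-UAS-bla HEK 293T cells treated 16 hr at 37C/5% CO2 with compounds; medium contained 2% charcoal-stripped FBS.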

[3] = target: Progesterone receptor (Homo sapiens) (UniProt P06401); assay: qHTS assay to identify small molecule antagonists of the progesterone receptor (PR) signaling pathway (AID 1346795; active means well fitted inhibition curve with a large enough effect in the signal ratio in the repeat runs, not every such curve was filed as active; the % refers to the signal ratio; further: potency means the concentration at half of the fitted maximal effect)
In short: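 Fluorescence intensity measured 2 hr after adding beta-lactamase FRET substrate to PR-UAS-bla HEK293T cells that had been co-treated 16 hr with compound and 1 nM R5020 (final concentration) in 2% charcoal-stripped FBS.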

[4] = qHTS assay to identify small molecule antagonists of the progesterone receptor (PR) signaling pathway - cell viability counter screen (AID 1346798); further: nearly all actives have a fitted effect of over 50% in size; further: potency means the concentration at half of the fitted maximal effect
In short: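 CellTiter-Glo luminescence; PR-UAS-bla HEK293T, 3,000 cells/well; compound + R5020, 16 hr, 37C/5% CO2; 30 min RT before read.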

[5] = qHTS assay to identify small molecule agonists of the progesterone receptor (PR) signaling pathway - cell viability counter screen (AID 1346799; calls by dose curve; further: nearly all actives have a fitted effect of over 45% in size; further: potency means the concentration at half of the fitted maximal effect)
In short: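 In parallel with the beta-lactamase readout, cytotoxicity toward PR-UAS-bla HEK293T cells was measured by CellTiter-Glo luminescence following 16 hr compound incubation in 2% charcoal-stripped FBS medium.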

[6] = qHTS assay to identify small molecule antagonists of the TGF-beta/Smad signaling pathway - cell viability counter screen (AID 1346824); further: nearly all actives have a fitted effect of over 50% in size; further: potency means the concentration at half of the fitted maximal effect
In short: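 SBE-bla HEK 293T cells were plated overnight at 37 C, then given compounds in DMSO plus TGF-beta1 (added as 0.25 ng/mL solution) for 5 hr. After the bla read, CellTiter-Glo was added to the same wells and luminescence read after 30 min at room temperature.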

[7] = qHTS assay to identify small molecule agonists of the TGF-beta/Smad signaling pathway - cell viability counter screen (AID 1346829); further: nearly all actives have a fitted effect of over 45% in size; further: potency means the concentration at half of the fitted maximal effect
In short: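 Same-well cytotoxicity: CellTiter-Glo added after the 2 hr room-temperature beta-lactamase substrate step, luminescence measured 30 min later; cells had 5 hr of compound at 37 C.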

[8] = qHTS assay to identify small molecule agonists of the TGF-beta/Smad signaling pathway (AID 1346859; active means well fitted activation curve with a large enough effect in the signal ratio in the repeat runs, not every such curve was filed as active; the % refers to the signal ratio; further: series mostly up to about 77 µM)
In short: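 After overnight seeding, SBE-bla HEK 293T cells are dosed with compounds in DMSO and kept 5 hr at 37 C, 5% CO2. LiveBLAzer-type FRET substrate is then applied for 2 hr at room temperature.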

[9] = target: Thyrotropin receptor (Homo sapiens) (UniProt P16473); assay: qHTS assay to identify small molecule antagonists of the thyroid stimulating hormone receptor (TSHR) signaling pathway (AID 1259385; calls by dose curve; further: nearly all actives have a fitted effect of over 20% in size)
In short: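 TSHR-HEK293 cells were plated and held 18 h at 37C/5% CO2, then given compound plus Ro20-1724 and stimulated with TSH at 1.5 ng/mL final. After 30 min at room temperature, cAMP was detected with cAMP-d2/anti-cAMP-cryptate (1 h) by fluorescence.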

[10] = target: Thyrotropin-releasing hormone receptor (Homo sapiens) (UniProt P34981); assay: qHTS assay to identify small molecule antagonists of the thyrotropin-releasing hormone receptor (TRHR) signaling pathway (AID 1346877; active means well fitted inhibition curve with a large enough effect in the repeat runs, not every such curve was filed as active; further: series mostly up to about 51 µM)
In short: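 Antagonist mode: after a 5 min room-temperature compound exposure, cells were stimulated with 1 nM (final) TRH. Dye-loaded TRHR-HEK293 cells were used, and calcium-dependent fluorescence was followed for 3 min, with 15-point titrations run in triplicate.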

Sequence of Thyrotropin receptor (Homo sapiens) (P16473 whole entry, looked up): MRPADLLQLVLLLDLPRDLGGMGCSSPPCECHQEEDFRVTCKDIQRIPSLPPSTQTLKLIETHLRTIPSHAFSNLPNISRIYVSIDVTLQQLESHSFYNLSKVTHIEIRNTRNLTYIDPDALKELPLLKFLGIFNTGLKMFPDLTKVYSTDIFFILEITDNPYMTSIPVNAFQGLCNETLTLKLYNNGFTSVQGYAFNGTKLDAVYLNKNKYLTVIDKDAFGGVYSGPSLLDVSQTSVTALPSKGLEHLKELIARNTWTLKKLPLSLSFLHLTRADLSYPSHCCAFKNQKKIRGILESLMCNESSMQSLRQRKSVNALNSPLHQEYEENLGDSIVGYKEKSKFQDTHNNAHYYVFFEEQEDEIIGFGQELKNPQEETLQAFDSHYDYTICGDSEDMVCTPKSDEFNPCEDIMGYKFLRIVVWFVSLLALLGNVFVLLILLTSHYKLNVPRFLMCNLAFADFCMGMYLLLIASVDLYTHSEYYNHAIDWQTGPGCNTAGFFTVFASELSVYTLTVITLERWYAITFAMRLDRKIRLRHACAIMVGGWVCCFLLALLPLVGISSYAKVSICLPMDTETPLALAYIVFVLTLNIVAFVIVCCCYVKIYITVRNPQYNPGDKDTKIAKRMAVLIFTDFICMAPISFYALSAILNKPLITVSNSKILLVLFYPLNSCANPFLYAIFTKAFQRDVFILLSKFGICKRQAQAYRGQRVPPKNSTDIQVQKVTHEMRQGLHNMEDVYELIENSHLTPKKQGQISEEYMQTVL
Sequence of Progesterone receptor (Homo sapiens) (P06401 whole entry, looked up): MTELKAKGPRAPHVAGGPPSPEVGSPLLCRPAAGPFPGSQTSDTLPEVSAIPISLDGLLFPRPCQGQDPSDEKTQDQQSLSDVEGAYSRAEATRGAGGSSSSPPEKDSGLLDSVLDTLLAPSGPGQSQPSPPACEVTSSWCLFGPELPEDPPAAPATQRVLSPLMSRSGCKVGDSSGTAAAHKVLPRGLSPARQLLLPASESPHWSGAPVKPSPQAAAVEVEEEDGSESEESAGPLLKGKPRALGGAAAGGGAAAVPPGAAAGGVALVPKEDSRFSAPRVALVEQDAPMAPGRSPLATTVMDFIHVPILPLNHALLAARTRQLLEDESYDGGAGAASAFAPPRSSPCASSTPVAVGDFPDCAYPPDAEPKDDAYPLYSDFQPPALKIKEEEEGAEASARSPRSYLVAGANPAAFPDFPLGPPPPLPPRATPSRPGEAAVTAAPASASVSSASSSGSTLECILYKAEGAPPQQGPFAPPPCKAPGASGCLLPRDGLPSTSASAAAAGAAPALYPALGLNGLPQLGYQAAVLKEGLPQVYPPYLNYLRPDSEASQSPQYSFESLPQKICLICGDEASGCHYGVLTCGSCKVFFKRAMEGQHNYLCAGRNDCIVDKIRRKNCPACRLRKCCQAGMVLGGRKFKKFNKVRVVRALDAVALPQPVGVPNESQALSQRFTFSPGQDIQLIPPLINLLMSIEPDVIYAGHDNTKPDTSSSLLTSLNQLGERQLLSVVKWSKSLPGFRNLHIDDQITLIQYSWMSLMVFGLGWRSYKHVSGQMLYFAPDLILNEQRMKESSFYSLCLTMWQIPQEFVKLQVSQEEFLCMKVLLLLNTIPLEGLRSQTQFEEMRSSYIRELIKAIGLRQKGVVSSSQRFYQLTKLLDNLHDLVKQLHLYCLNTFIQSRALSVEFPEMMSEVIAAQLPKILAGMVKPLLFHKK
Sequence of Thyrotropin-releasing hormone receptor (Homo sapiens) (P34981 whole entry, looked up): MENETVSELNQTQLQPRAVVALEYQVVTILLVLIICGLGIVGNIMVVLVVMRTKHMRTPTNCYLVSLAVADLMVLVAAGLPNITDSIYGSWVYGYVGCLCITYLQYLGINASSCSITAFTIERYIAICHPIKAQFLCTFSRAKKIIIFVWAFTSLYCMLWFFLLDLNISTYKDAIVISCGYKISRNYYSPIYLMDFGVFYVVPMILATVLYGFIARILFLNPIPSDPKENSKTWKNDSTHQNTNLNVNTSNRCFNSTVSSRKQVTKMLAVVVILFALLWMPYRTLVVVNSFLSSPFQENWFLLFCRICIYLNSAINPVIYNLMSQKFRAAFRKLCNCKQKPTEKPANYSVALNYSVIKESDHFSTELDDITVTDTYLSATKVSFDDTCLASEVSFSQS

Row | SMILES | Potency [1] | Potency [2] | Potency [3] | Potency [4] | Potency [5] | Potency [6] | Potency [7] | outcome [8] | outcome [9] | Potency [10]
1 | CC(C)=CC1C(C(=O)OCc2coc(Cc3ccccc3)c2)C1(C)C (stereo not given) | inactive | inactive | 48.6 µM (active) | inactive | inactive | inactive | inactive | inactive |  | 
2 | CN(C)c1ccc(C(=O)c2ccc(N(C)C)cc2)cc1 |  | inactive | 27.3 µM (active) |  | inactive | inactive | inactive | inactive | inactive | inactive
3 | CC(C)(OOC(C)(C)c1ccccc1)c1ccccc1 | inactive | inactive |  | inactive | inactive | inactive | inactive | inactive | inactive | inactive
4 | O=C(Nc1ccc(Br)cc1)c1cc(Br)cc(Br)c1O | 21.6 µM (active) and 9.69 µM (active) |  |  |  | inactive | 30.8 µM (active) and 21.9 µM (active) and 19 µM (active) | 24.5 µM (active) and 43.6 µM (active) and 23.9 µM (active) |  | inactive | 
5 | CC(C)(C)c1ccccc1O | inactive | inactive | inactive | inactive | inactive | inactive | inactive |  |  | inactive
6 | O=[N+]([O-])c1c(Cl)c(Cl)c(Cl)c(Cl)c1Cl | inactive | inactive | inactive | inactive | inactive | inactive | inactive |  |  | inactive
7 | c1ccc(P(c2ccccc2)c2ccccc2)cc1 | inactive | inactive |  | inactive | inactive | inactive | inactive |  | inactive | 
8 | Cc1ccc2c(c1N)C(=O)c1ccccc1C2=O | 27 µM (active) and 27.3 µM (active) | inactive |  |  | inactive | inactive | inactive | inactive | inactive | 
9 | Nc1c(Cl)cc([N+](=O)[O-])cc1Cl |  | inactive | 30.6 µM (active) |  |  | inactive | inactive | inactive |  | 
10 | C#CCOS(=O)OC1CCCCC1Oc1ccc(C(C)(C)C)cc1 (stereo not given) | 30.7 µM (active) and 48.6 µM (active) | inactive |  |  |  | inactive | inactive | inactive | inactive | inactive
11 | O=C(O)CC[N+](=O)[O-] | inactive | inactive | inactive | inactive | inactive | inactive | inactive | inactive |  | 
12 | Brc1ccc(Oc2cc(Br)c(Br)cc2Br)c(Br)c1 | inactive | inactive |  | inactive | 38.6 µM (active) and 43.6 µM (active) | inactive | inactive | inactive |  | inactive
13 | CCN(CC)C(=O)SCc1ccc(Cl)cc1 | inactive | inactive | 25.1 µM (active) and 27.3 µM (active) |  | inactive | inactive | inactive |  |  | inactive
14 | Cc1ccc(N)c(N)c1 | inactive | inactive |  |  | inactive | inactive | inactive | inactive |  | 
15 | C[C@]12CCC(=O)C[C@@H]1CC[C@@H]1[C@@H]2CC[C@]2(C)[C@@H](O)CC[C@@H]12 | inactive | 3.03 µM (active) and 1.94 µM (active) |  |  | 48 µM (active) | inactive | inactive |  |  | 
16 | c1ccc(-c2cccc(-c3ccccc3)c2)cc1 | inactive | inactive |  | inactive | inactive | inactive | inactive | inactive | inactive | inactive

Row | SMILES | Potency [1] | Potency [2] | Potency [3] | Potency [4] | Potency [5] | Potency [6] | Potency [7] | outcome [8] | outcome [9] | Potency [10]
17 | CCc1cccc(CC)c1N(COC)C(=O)CCl | inactive | inactive |  |  |  | inactive | inactive |  |  | 
18 | COP(=S)(OC)Oc1ccc([N+](=O)[O-])cc1 |  | inactive | inactive and 24.3 µM (active) |  | inactive | inactive | inactive | inactive | inactive | inactive
19 | CCOC(=S)S | inactive |  |  | 4.86 µM (active) | 4.86 µM (active) | inactive | inactive | inactive | inactive | 
20 | CCCCOCCOP(=O)(OCCOCCCC)OCCOCCCC | inactive | inactive |  | inactive | inactive | inactive | inactive | inactive | inactive | 
21 | CCC(=O)O[C@H]1CC[C@H]2[C@@H]3CCC4=CC(=O)CC[C@]4(C)[C@H]3CC[C@]12C | inactive |  | 0.486 µM (active) |  |  | inactive | inactive |  | inactive | 
22 | O=P(Oc1ccccc1)(Oc1ccccc1)Oc1ccccc1 | inactive | inactive |  | inactive | inactive | inactive | inactive | inactive | inactive | 
23 | Oc1cc(Cl)ccc1Oc1ccc(Cl)cc1Cl |  |  | 13.3 µM (active) | 31.4 µM (active) | 31.4 µM (active) and inactive | inactive | 39.8 µM (active) and inactive | inactive |  | 
24 | c1cc(OCC2CO2)ccc1Cc1ccc(OCC2CO2)cc1 (stereo not given) | inactive | inactive |  |  |  | inactive | inactive |  | inactive | 
25 | CCC(CC)Nc1c([N+](=O)[O-])cc(C)c(C)c1[N+](=O)[O-] | inactive | inactive |  | inactive | inactive | inactive | inactive |  | inactive | 
26 | CCC(C)c1ccc(O)cc1 (stereo not given) | inactive | inactive | inactive | inactive | inactive | inactive | inactive |  |  | 
27 | Clc1nc(Cl)nc(Cl)n1 | inactive | inactive | inactive | inactive | inactive | inactive | inactive |  |  | inactive
28 | Nc1ccc(Cl)c(Cl)c1 | inactive | inactive |  |  | inactive | inactive | inactive |  | inactive | inactive
29 | O=c1oc2ccccc2c(O)c1C(CC(O)c1ccc(-c2ccc(Br)cc2)cc1)c1ccccc1 (stereo not given) | inactive | inactive |  |  |  | inactive | inactive |  |  | inactive
30 | C[C@]12CCC(=O)C(O)=C1CC[C@@H]1[C@@H]2CC[C@]2(C)C(=O)CC[C@@H]12 | inactive | inactive |  |  | inactive | inactive | inactive |  |  | 
31 | CCCCC(CC)COC(=O)Cl (stereo not given) | inactive |  |  | inactive | inactive | inactive | inactive | inactive | inactive | 
32 | CCOCN(C(=O)CCl)c1c(C)cccc1CC | inactive | inactive |  | inactive | inactive | inactive | inactive |  | inactive | inactive
